TROY NFkB inh = blocks TROY-dependent signaling in reporter cells. inhibition, % at 10 µM. Q293 LMP1-TROYcd NF-kB luciferase reporter, 4 h. actives 0.98% (n = 360,000);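 active = compounds whose plate-normalised and pattern-corrected inhibition of the luciferase reporter signal at the single screening dose is 50% or more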
TWEAK Fn14 block = inhibitors of TWEAK-Fn14 interaction signaling; TWEAK-stimulated Fn14 reporter cells, luciferase luminescence, 8 h; actives 2% (n = 360,000); inhibition, % at 10 µM; in the data active = inhibition above about 50%
LMP1 NFkB inh = reduces LMP1-driven NF-kappaB luciferase signal; LMP1-induced NF-kappaB luciferase reporter cells, luminescence; inhibition, % at 12.5 µM; actives 0.69% (n = 350,000); AID 504558; in the data active = inhibition above about 41%;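 note: 0% = neutral control wells and 100% = reference inhibitor control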
Peg3 promoter = reduces Peg3 promoter-driven luciferase expression in HeLa | actives 1.7% (n = 360,000) | inhibition, % at 20 µM | AID 588405 | HeLa PEG-Prom luciferase reporter, luminescence, overnight;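 active = inhibition of at least 50% at 20 µM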
Shn3 inh set2 = inhibitors of Schnurri-3 3'UTR reporter in osteoblasts; Clone20 osteoblast Shn3 3'UTR firefly luciferase, 24 h; inhibition, % at 12.5 µM; AID 588674; actives 0.52% (n = 360,000);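 active = mean inhibition of at least 75% with every replicate also reaching 75%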;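 note: 0% = median of neutral control wells and 100% = pilot-screen positive control compound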
TRPM1 prom inh = reduces MITF-dependent TRPM1 promoter luciferase signal. actives 0.83% (n = 330,000). SK-MEL-5 TRPM1 promoter luciferase, 24 h. inhibition, % at 12.5 µM;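 active = mean inhibition across replicates of 60% or more, whatever share of single replicates reaches that level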
The depositor's hits bear a star; / = not tested or not shown. Most compounds without a hit are left out; they make up all but 4.1% or so of the library.

SMILES	TROY NFkB inh	TWEAK Fn14 block	LMP1 NFkB inh	Peg3 promoter	Shn3 inh set2	TRPM1 prom inh
COC(=O)c1ccc(COc2ccccc2/C=C(\C#N)C(=O)Nc2ccc(C)cc2C)cc1	-6	-44	0	-23	-15	-19
CN(C)c1ncc(CN2CCC(C(=O)Nc3ccc(-n4cccn4)cc3)CC2)s1	-2	3	6	4	-6	7
O=C(O)c1ccccc1-c1nc(-c2ccccc2)c(-c2ccccc2)[nH]1	-13	-19	-9	10	4	-1
Nc1nc2ccccc2cc1C(=O)NCCCCc1ccccc1	14	53*	/	/	/	/
Cc1cc(C(=O)COc2cccnc2[N+](=O)[O-])c(C)n1Cc1cccs1	6	8	19	4	27	32
Cc1onc(-c2ccccc2)c1C(=O)Nc1sc2c(c1C(N)=O)CCC2	1	0	-6	16	-5	-4
CCN1CCN(c2nc(S(=O)(=O)c3ccc(C)cc3)c(Cl)s2)CC1	51*	0	-7	5	26	1
CN1CCN(CCCNC(=O)c2ccc(/C=C3\Oc4ccccc4N(Cc4ccccc4F)C3=O)cc2)CC1	-5	-67	-6	69*	3	34
CNC(=O)CS(=O)CC(=O)Nc1cc(OC(C)C)c(Cl)cc1Cl (configuration not stated)	13	-6	0	8	-13	12
COc1cc(OC)cc(-c2oc(=O)c3cc(OC)c(OC)cc3c2C#CCCO)c1	-8	-45	1	-4	-1	-2
O=C(/C=C/c1ccc2c(c1)OCCCO2)c1ccc2ccccc2c1O	61*	33	-61	-159	4	-43
O=C(Nc1ccccc1)Nc1snnc1C(=O)Nc1cccc(O)c1	-41	-8	0	-38	6	-20
COc1cc(OC)c2c(-c3ccccc3)cc(=O)oc2c1C(CCN1CCCC(C)C1)c1ccc(N(C)C)cc1 (configuration not stated)	8	4	-1	78*	1	13
O=S(=O)(c1ccc2c(c1)OCCO2)N1CCN(c2ncnc3sccc23)CC1	23	23	19	26	89*	3
COc1ccc(OC)c(NC(=O)CCNS(=O)(=O)c2ccc3c(c2)c(=O)n(C)c(=O)n3C)c1	2	23	-1	13	5	8
COC(=O)c1ccc(NCc2c(O)ccc(O)c2Br)cc1Cl	23	80*	-48	19	81	6
CSc1ccccc1-c1nnc(-c2ccc(Cl)cc2Cl)o1	-96	-49	-31	-281	-59	-73
CCOc1cc(/C=C2\CCC/C(=C\c3cc(Cl)c(O)c(OCC)c3)C2=O)cc(Cl)c1O	61*	77*	-37	81*	70	72*
CC1CCN(c2ccc(-c3ccc(NC(=O)C(F)(F)F)cc3)nn2)CC1	41	62*	46*	6	53	8
CCOC(=O)c1sc(NC(=O)CCN2CCN(C)CC2)c(C(=O)OCC)c1C	-6	18	-5	84*	-10	29
O=C(CCS(=O)(=O)c1ccc(F)cc1)Nc1nc(-c2ccccn2)cs1	3	12	11	8	31	42
CCN(CC)C(=O)[C@H]1C[C@H](CC(=O)NCCCN(C)C)C(=O)N2CCc3c([nH]c4ccc(Cl)cc34)[C@]12C	8	26	2	9	-20	-16
Cc1onc(-c2ccccc2Cl)c1C(=O)Nc1nc2c(s1)CCCC2	52*	-13	-44	-106	-21	-39
COc1ccc2cc(C(=O)Nc3ccc(S(N)(=O)=O)cc3)sc(=O)c2c1OC	-8	5	6	79*	0	-6
Cc1ccc(S(=O)(=O)N2CCN(C(=O)CSC(=S)N3CCCC3)CC2)c(C)c1	0	-17	-3	10	-32	1
Nc1nc(SCc2ccccc2)cc(SCc2ccccc2)n1	-62	-40	-47	-303	-75	-54
O=C(NC1CC2CCCC(C1)N2Cc1ccco1)NC12CC3CC(CC(C3)C1)C2 (configuration not stated)	5	-6	-3	-4	1	-15
CCOC(=O)Cc1csc(Nc2ccc(Cl)cc2)n1	-71	-19	-4	-55	-31	-11
COc1cc(OC)c(OC)cc1/C=N/NC(=O)CSc1ccccc1F	13	-17	2	-4	7	-2
